# Screening results deposited in PubChem by several laboratories.
# Compounds with a hit are over-represented: about 2.7% of the library has one in this group of screens.
# NadD inh: inhibitors of S. aureus NadD, primary screen, biochemical, colorimetric, uHTS; Nicotinate-nucleotide adenylyltransferase NadD (Staphylococcus aureus N315); purified NadD enzyme, colorimetric absorbance read-out; inhibition, % at 20 µM; actives 0.78% (n = 360,000); in the data active means inhibition above about 26%
# rCAG RNA binder: binders of r(CAG) RNA repeats, primary screen, biochemical, fluorescence; r(CAG) RNA repeat, TO-PRO-1 dye displacement fluorescence; inhibition, % at 3 µM; actives 1.3% (n = 370,000); AID 651821, 2012;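 active means inhibition above the plate cutoff, the mean of all test compounds on that plate plus 3 SD, cut at about 35% in these data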;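 further: higher means more dye released from RNA so lower well fluorescence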
# MsrA inh: bovine MsrA enzyme inhibitors, primary screen, biochemical, absorbance, HTS; Methionine sulfoxide reductase A (Bos taurus); purified bovine MsrA, absorbance read-out; inhibition, % at 15.5 µM; actives 0.75% (n = 360,000); AID 651718, 2012; in the data active means inhibition above about 4.5%
# MsrA act: bovine MsrA enzyme activators, primary screen, biochemical, absorbance, HTS. Methionine sulfoxide reductase A (Bos taurus). activation, % at 10.6 µM. actives 0.3% (n = 360,000). purified bovine MsrA, absorbance read-out; in the data active means activation above about 7.5%
# NadD inh conf: inhibitors of S. aureus NadD, confirmation, biochemical, colorimetric, single concentration; inhibition, % at 20 µM; actives 13% (n = 2,000); shares compounds with NadD inh; purified S. aureus NadD, colorimetric enzyme assay; in the data active means inhibition mostly above about 42%, no sharp cut-off; inactive means mostly below about 42%
# A number is an active result; 0 = inactive; - = not tested or not shown.
SMILES,NadD inh,rCAG RNA binder,MsrA inh,MsrA act,NadD inh conf
O=C(O)c1ccc(/C=N/NC(=O)c2cc3c(ccc4ccccc43)o2)cc1,0,0,0,0,-
COc1cc(C=Nn2c(-c3n[nH]c4c3CCC4)n[nH]c2=S)ccc1OCc1ccccc1,-,0,-,-,-
O=C(Nc1cccc(Cl)c1Cl)c1csc([C@H]2C[C@H](O)[C@@H](CO)O2)n1,0,0,0,0,-
COc1ccc(NC(=O)CSc2nc3ccccc3c(=O)n2CCCN2CCCCC2)c(OC)c1,0,0,0,0,-
N#CC1=C(N)OC2=C(C(=O)CC(c3ccco3)C2)C1c1ccc(OCc2c(F)cccc2Cl)cc1 (centres undefined),33.6,0,0,0,0
Cc1cccc(N2CC(C(=O)Nc3nnc(SCCN4CCOCC4)s3)CC2=O)c1 (centres undefined),27,0,0,0,0
O=C(COc1ccc(-c2ccccc2)cc1)N/N=C/c1cc(O)ccc1Br,31,0,0,0,0
CCN(CC)c1ccc(NC(=O)Cn2c(C(C)NC(=O)c3ccc(C)cc3)nc3ccccc32)cc1 (centres undefined),34,0,0,0,0
COc1ccc(N(Cc2ccccc2)C(=O)c2ccccc2[N+](=O)[O-])cc1,0,-,-,0,-
O=C(NNS(=O)(=O)c1ccc2ccccc2c1)c1cc(-c2ccccn2)nc2ccccc12,45,0,0,0,49
COc1ccccc1CNS(=O)(=O)CCNCCc1ccccc1,0,0,0,0,-
Cc1cc(-c2cc(-c3ccc(Cl)cc3)nc(N)c2C#N)co1,84.2,0,0,0,0
CC(C)Sc1nc2ccccc2c(=O)[nH]1,0,0,0,0,-
Cc1cc(-c2csc(N)n2)c(C)n1CCC(C)C,34,0,0,0,0
COC(=O)c1ccc2c(c1)N(Cc1nc(-c3ccc(Cl)cc3)oc1C)C(=O)C1CCCN21 (centres undefined),45,0,0,0,0
COc1ccc(NC(=O)Nc2ccc(F)c(F)c2)c(OC)c1,0,0,0,0,-
CCCNC(=O)C[C@H]1CC[C@H]2[C@@H](COc3ccc(NC(=O)c4cncs4)cc3C(=O)N2C)O1,-,0,-,-,-
O=S(=O)(Nc1ccc2c(c1)nc1n2CCN(Cc2ccccc2)C1)c1ccc(Cl)cc1,32,0,0,0,0
COc1ccc(Cl)cc1Nc1nc(-c2sc(NC(=O)C(C)(C)C)nc2C)cs1,38.8,0,0,0,0
COCCNC(=O)c1c(N)[nH]c(C(=O)c2ccc(Br)cc2)c1-c1ccc(Br)cc1,-,0,0,-,-
CC(=O)Nc1cc(Cl)c(N=Cc2ccc(O)cc2O)cc1Cl,0,0,0,0,-
O=C(CN1C(=O)NC2(CCCCC2)C1=O)Nc1cc(C(F)(F)F)ccc1N1CCCC1,0,0,0,0,-
O=C(Nc1nc2c(F)cccc2s1)c1ccco1,0,0,0,0,-
COc1cccc(-c2nc(N3CCN(c4ccccc4)CC3)c3ccccc3n2)c1O,31,0,0,0,0
CC/C(C)=N/Nc1nc(-c2cc3cccc(OC)c3oc2=O)cs1,51,0,0,0,0
SMILES,NadD inh,rCAG RNA binder,MsrA inh,MsrA act,NadD inh conf
Cc1cc(NC(=O)c2cc(-c3cccnc3)nc3c(C)c(C)ccc23)no1,0,0,0,0,-
COC(=O)[C@H](NC(=O)c1cc([C@@H](NC(=O)OC(C)(C)C)C(C)C)sc1N)C(C)C,-,0,0,-,-
O=C(C[C@H]1C[C@H](C(=O)N2CCOCC2)[C@@]2(CCC3CCCC3)c3[nH]c4cc(-c5ccco5)ccc4c3CCN2C1=O)NCCC1=CCCCC1,29,-,-,0,0
COc1ccc(/C=C2/N=C(c3cccs3)OC2=O)cc1OC(C)C,0,0,0,0,-
Clc1cccc(-c2ccc(/C=N/n3cnnc3)o2)c1Cl,0,0,0,0,-
Cc1ccc2c(=O)n3c(nc2c1)C(Cc1ccccc1)NC(=O)c1ccc(Cl)cc1-3 (centres undefined),-,0,0,-,-
Cc1ccc(-c2cc(-c3ccc(F)cc3)c(C#N)c(N)n2)o1,64.8,0,0,0,0
COc1ccc(C2CCC3(CCC(=O)N3CCO)CC2)cc1 (centres undefined),-,0,-,-,-
NC(=O)[C@H]1CC2(CC(c3cccc(NC(=O)CC(c4ccccc4)c4ccccc4)c3)=NO2)CN1C(=O)CC(c1ccccc1)c1ccccc1 (some centres undefined),42,0,0,0,0
CCOc1ccc(S(=O)(=O)N2CN(c3cccc(C(C)=O)c3)c3nc4ccccc4nc32)cc1,30,0,0,0,0
